Common to all, as to test: NCI-60 one-dose screen, 48 h (100 = growth as untreated, 0 = no growth, -100 = all killed)
One assay has as its system NCI-H23 lung. The note with it: 10 µM unless noted.
The next assay has as its system NCI-H226 lung. The following applies: 10 µM unless noted.
For another assay, the system named is NCI-H322M lung. The following applies: 10 µM unless noted.
In a further assay the test system is HOP-62 NSCLC. The note with it: 10 µM unless noted.
In the next assay the test system is NCI-H460 lung. The following applies: 10 µM unless noted.
The test system of the next assay is HOP-92 NSCLC. The note with it: 10 µM unless noted.
The test system of a further assay is NCI-H522 lung. The following applies: 10 µM unless noted.
The next assay concerns A549/ATCC NSCLC. The following applies: 10 µM unless noted.
In a further assay the test system is 786-0 renal. The following applies: 10 µM unless noted.
A further assay relates to COLO 205 colon. The following applies: 10 µM unless noted.
For a further assay, the system named is DU-145 prostate. The following applies: 10 µM unless noted.
For another assay, the system named is K-562 leukemia. The note with it: 10 µM unless noted.
The next assay concerns MALME-3M melanoma. The note with it: 10 µM unless noted.
The test system of another assay is MDA-MB-231 breast. The note with it: 10 µM unless noted.
The test system of another assay is RXF 393 renal. The note with it: 10 µM unless noted.
The next assay has as its system SF-268 CNS. The following applies: 10 µM unless noted.
In a further assay the test system is SF-295 CNS. The note with it: 10 µM unless noted.
The next assay concerns SF-539 CNS. The following applies: 10 µM unless noted.
The test system of the next assay is UACC-257 melanoma. The following applies: 10 µM.
In a further assay the test system is M14 melanoma. The note with it: 10 µM unless noted.

SMILES strings stand for the structures. About 83,000 compounds went through this panel and 20% of them were active in at least one assay; those are over-represented in the sample as a whole.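 Note: values are percent growth. 100 is the growth of untreated cells, values between 100 and 0 indicate rising inhibition; between -100 and 0 indicates cell death.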 Values without a mark were called inactive. Calls of active or inactive are those of the source. The calls were made as follows: active = growth percent below 10; inactive = the rest.

Take `COc1ccc(-c2nc3cc(Cl)c(Cl)cc3n2CC(=O)N=Nc2c(O)[nH]c3ccc(Cl)cc23)cc1`: the growth with NCI-H23 lung was 21.2%; in the assay on NCI-H226 lung, -8.97% (active); with NCI-H322M lung, 46.1%; with HOP-62 NSCLC it was 0.657% (active); in the assay on NCI-H460 lung, 16.9%; with HOP-92 NSCLC, -28% (active). Besides, the growth in the assay with NCI-H522 lung is 37.6%; in the assay with A549/ATCC NSCLC, 18.5%; with 786-0 renal, 24.7%; with COLO 205 colon, -3.46% (active); in the assay on DU-145 prostate, -10.9% (active); with K-562 leukemia it was 32.1%. The growth in the assay with MALME-3M melanoma was -10.1% (active); with MDA-MB-231 breast it was 29.8%; with RXF 393 renal, -48.2% (active); with SF-268 CNS, 51.8%; with SF-295 CNS, 4.56% (active); with SF-539 CNS it was 36%. In addition, the growth in the assay with UACC-257 melanoma is 71.9%; with M14 melanoma, 11.9%.
As to `NC(N)=NS(=O)(=O)c1ccc(N=NC2C(=O)NN(c3ccccc3)C2=O)cc1` (stereo not given), the growth is 93.5% with NCI-H23 lung; 85.6% with NCI-H226 lung; 101% in the assay with NCI-H322M lung; 110% in the assay with HOP-62 NSCLC; 101% with NCI-H460 lung; 68.9% in the assay on HOP-92 NSCLC. For the same compound, the growth was 104% in the assay on NCI-H522 lung; 104% with A549/ATCC NSCLC; 100% with 786-0 renal; 113% in the assay on COLO 205 colon; 104% in the assay with DU-145 prostate; 107% in the assay with K-562 leukemia. Further, the growth was 101% in the assay on MALME-3M melanoma; 94.9% in the assay with MDA-MB-231 breast; 106% in the assay with RXF 393 renal; 102% in the assay with SF-268 CNS; 104% with SF-295 CNS; 94.8% in the assay on SF-539 CNS. Moreover, the growth in the assay with UACC-257 melanoma was 120%; in the assay with M14 melanoma, 99.5%.
Turning to `CS(=O)(=O)c1nccc(-c2c(-c3ccc(F)c(OCc4ccccc4)c3)nc3sccn23)n1`, the growth in the assay on NCI-H23 lung is 98.4%; in the assay with NCI-H226 lung, 82.1%; in the assay on NCI-H322M lung it was 22.3%; in the assay with HOP-62 NSCLC, 105%; in the assay with NCI-H460 lung, 43.5%; with HOP-92 NSCLC, -5.33% (active). Also, the growth in the assay on NCI-H522 lung was 74.1%; in the assay on A549/ATCC NSCLC it was 103%; in the assay on 786-0 renal, 80.5%; in the assay on COLO 205 colon, 106%; in the assay with DU-145 prostate, -64% (active); in the assay with K-562 leukemia, 75.9%. Moreover, the growth in the assay with MALME-3M melanoma is 115%; with MDA-MB-231 breast, 93.1%; in the assay with RXF 393 renal, 94.7%; in the assay with SF-268 CNS, 104%; in the assay on SF-295 CNS, 98.5%; in the assay with SF-539 CNS, 95.1%. Moreover, the growth with UACC-257 melanoma was 17.8%; in the assay on M14 melanoma, 51.7%.
In the case of `Cc1ccc(/C=C/CC(=O)Nc2ccc(C(=O)Nc3ccc(F)cc3N)cc2)cn1`, the growth is 68.6% with NCI-H23 lung; 68.6% with NCI-H226 lung; 74.4% with NCI-H322M lung; 59.1% with HOP-62 NSCLC; 72.1% with NCI-H460 lung; 22.6% in the assay with HOP-92 NSCLC. Also, the growth in the assay with NCI-H522 lung was 30.4%; in the assay with A549/ATCC NSCLC, 69.2%; in the assay with 786-0 renal it was 75.6%; with COLO 205 colon, 49.4%; in the assay with DU-145 prostate, 54.3%; in the assay with K-562 leukemia, 34%. For the same compound, the growth with MALME-3M melanoma is 41.4%; in the assay on MDA-MB-231 breast it was 69.3%; with RXF 393 renal, 74.5%; with SF-268 CNS, 60.4%; in the assay on SF-295 CNS, 69.7%; with SF-539 CNS it was 55.9%. The growth with UACC-257 melanoma is 52.4%; in the assay with M14 melanoma, 56.7%.
Consider `Nc1nc(-c2cccc([N+](=O)[O-])c2)c(N=Nc2ccccc2Cl)s1`, for which the growth with NCI-H23 lung was 60.8%; in the assay with NCI-H226 lung it was 70.4%; in the assay with NCI-H322M lung, 86.3%; with HOP-62 NSCLC, 56.1%; in the assay on NCI-H460 lung, 41%; with HOP-92 NSCLC, 31.8%. For the same compound, the growth in the assay with NCI-H522 lung was 60.1%; with A549/ATCC NSCLC, 51.8%; in the assay on 786-0 renal, 52.6%; in the assay on COLO 205 colon, 93.1%; in the assay on DU-145 prostate, 52.6%; with K-562 leukemia, 52.5%. Also, the growth with MALME-3M melanoma was 111%; in the assay with MDA-MB-231 breast, 54.1%; in the assay with RXF 393 renal, -13.6% (active); with SF-268 CNS, 68.4%; with SF-295 CNS, 70.8%; in the assay on SF-539 CNS, 17.8%. The growth with UACC-257 melanoma is 104%; with M14 melanoma, 77.7%.
In the case of `COc1cc(/C=N/Nc2ccnc3cc(Cl)ccc23)cc(OC)c1O`, the growth is -42% (active) in the assay with NCI-H23 lung; 96.2% with NCI-H226 lung; -45.1% (active) in the assay on NCI-H322M lung; -78% (active) in the assay on HOP-62 NSCLC; -63.9% (active) with NCI-H460 lung; -74% (active) in the assay on HOP-92 NSCLC. Moreover, the growth is -73.8% (active) in the assay with NCI-H522 lung; -82.2% (active) with A549/ATCC NSCLC; -87.5% (active) in the assay with 786-0 renal; 72% in the assay with COLO 205 colon; -24.6% (active) in the assay with DU-145 prostate; -54.8% (active) with K-562 leukemia. In addition, the growth is -88.3% (active) with MALME-3M melanoma; -74.6% (active) in the assay on MDA-MB-231 breast; -86.8% (active) in the assay with RXF 393 renal; -37.3% (active) in the assay on SF-268 CNS; -80.3% (active) in the assay with SF-295 CNS; -85% (active) in the assay with SF-539 CNS. Moreover, the growth with UACC-257 melanoma was 112%; in the assay on M14 melanoma, -90.1% (active).
In the case of `CC(=O)c1ccc(NC(=O)COc2ccc(C3SCC(=O)N3c3ccc(Br)cc3)cc2)cc1` (stereo not given), the growth in the assay on NCI-H23 lung is 95.1%; in the assay with NCI-H226 lung it was 93%; with NCI-H322M lung, 99.1%; in the assay with HOP-62 NSCLC, 93.5%; in the assay with NCI-H460 lung, 108%; in the assay on HOP-92 NSCLC, 84.4%. Further, the growth is 84.8% with NCI-H522 lung; 93.9% in the assay on A549/ATCC NSCLC; 104% in the assay with 786-0 renal; 104% in the assay on COLO 205 colon; 104% in the assay on DU-145 prostate; 90.8% with K-562 leukemia. Further, the growth with MALME-3M melanoma was 107%; in the assay with MDA-MB-231 breast, 90.6%; in the assay with RXF 393 renal, 99.3%; in the assay with SF-268 CNS, 103%; in the assay with SF-295 CNS, 98%; in the assay with SF-539 CNS it was 99.2%. Besides, the growth is 102% in the assay with UACC-257 melanoma and 99.9% with M14 melanoma.
